Laboratory results published in PubChem BioAssay.
Calls of active or inactive are those of the source.

Tests used:
[1] = E. coli DRC41 culture turbidity changes, primary screen, E. coli filamentation inducer project, strain DRC41, OD650, 48 h (AID 1152);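 also: E. coli MC1000 strain DRC41 lacking acrAB efflux pump and sulA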; conditions: E. coli DRC41 (acrAB sulA), higher = more signal, called active from +8 up or from −8 down
[2] = small-molecule binders of probe aLefty1, primary screen, biochemical, small-molecule microarray, 635/667 nm fluorescence (AID 1153); conditions: higher = more signal;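 also: score merges spot fluorescence with signal-to-noise ratio from the scanned slide images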
[3] = PSAC antagonists in infected red cells, primary screen, cell-based, P. falciparum Indochina, OD700, 1 h (AID 1154); conditions: P. falciparum Indochina infected RBC osmotic lysis, higher = more signal, called active from +8 up or from −8 down
[4] = PSAC antagonists in infected red cells, primary screen, cell-based, P. falciparum Indochina, OD700, 2 h (AID 1155);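 also: lysis reports solute entry through the parasite surface anion channel PSAC; channel blockers reduce lysis of infected cells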; conditions: P. falciparum Indochina infected erythrocytes, osmotic lysis OD700; higher = more signal, called active from +8 up or from −8 down
[5] = osmotic lysis modulators in infected erythrocytes, primary screen, PSAC antagonist project, cell-based, P. falciparum Indochina, OD700, 3 h (AID 1156); conditions: higher = more signal, called active from +8 up or from −8 down
[6] = PSAC antagonists in infected red cells, primary screen, cell-based, P. falciparum Indochina, OD700, 18 h (AID 1157); conditions: P. falciparum Indochina infected erythrocytes, osmotic lysis OD700, 18 h; higher = more signal, called active from +8 up or from −8 down
[7] = modulators of S6 phosphorylation in cells, primary screen, cell-based, A549, cytoblot, luminescence, serum-stimulated (AID 1158); conditions: A549 phospho-S6 cytoblot, 5 h, higher = more signal;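 also: serum-stimulated A549 lung adenocarcinoma cells; signal is phosphorylated S6 detected by cytoblot immunostaining with HRP secondary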
[8] = molecular target: NADPH oxidase 2 (Homo sapiens) (UniProt P04839); assay: NOX2-dependent H2O2 signal modulators, primary screen, NOX inhibitor project, cell-based, HEK293-NOX2, PMA-stimulated, Amplex Red fluorescence (AID 1159); conditions: 45 min, higher = more signal, called active from +8 up or from −8 down; also: test concentration not given here
Chain of NADPH oxidase 2 (Homo sapiens) (P04839 whole entry, looked up): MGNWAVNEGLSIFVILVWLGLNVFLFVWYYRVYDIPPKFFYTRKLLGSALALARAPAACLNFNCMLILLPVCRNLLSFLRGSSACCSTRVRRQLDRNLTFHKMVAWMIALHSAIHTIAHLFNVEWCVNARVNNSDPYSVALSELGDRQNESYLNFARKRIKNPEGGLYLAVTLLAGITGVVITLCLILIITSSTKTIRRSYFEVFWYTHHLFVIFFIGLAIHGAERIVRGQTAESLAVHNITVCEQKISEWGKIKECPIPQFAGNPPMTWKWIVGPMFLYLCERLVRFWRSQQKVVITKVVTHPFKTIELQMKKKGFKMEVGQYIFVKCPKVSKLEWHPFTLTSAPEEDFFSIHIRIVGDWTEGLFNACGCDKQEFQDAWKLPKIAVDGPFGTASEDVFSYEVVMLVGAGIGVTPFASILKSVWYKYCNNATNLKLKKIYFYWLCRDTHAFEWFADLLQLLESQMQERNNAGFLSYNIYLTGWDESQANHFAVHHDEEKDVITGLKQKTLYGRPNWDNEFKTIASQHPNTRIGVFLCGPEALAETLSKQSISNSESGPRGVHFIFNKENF

[9] = molecular target: NADPH oxidase 4 (Homo sapiens) (UniProt Q9NPH5); assay: NOX4-dependent H2O2 signal modulators, primary screen, NOX inhibitor project, cell-based, HEK293-NOX4, tetracycline-induced, Amplex Red fluorescence (AID 1160); conditions: 45 min, higher = more signal, called active from +8 up or from −8 down
Chain of NADPH oxidase 4 (Homo sapiens) (Q9NPH5 whole entry, looked up): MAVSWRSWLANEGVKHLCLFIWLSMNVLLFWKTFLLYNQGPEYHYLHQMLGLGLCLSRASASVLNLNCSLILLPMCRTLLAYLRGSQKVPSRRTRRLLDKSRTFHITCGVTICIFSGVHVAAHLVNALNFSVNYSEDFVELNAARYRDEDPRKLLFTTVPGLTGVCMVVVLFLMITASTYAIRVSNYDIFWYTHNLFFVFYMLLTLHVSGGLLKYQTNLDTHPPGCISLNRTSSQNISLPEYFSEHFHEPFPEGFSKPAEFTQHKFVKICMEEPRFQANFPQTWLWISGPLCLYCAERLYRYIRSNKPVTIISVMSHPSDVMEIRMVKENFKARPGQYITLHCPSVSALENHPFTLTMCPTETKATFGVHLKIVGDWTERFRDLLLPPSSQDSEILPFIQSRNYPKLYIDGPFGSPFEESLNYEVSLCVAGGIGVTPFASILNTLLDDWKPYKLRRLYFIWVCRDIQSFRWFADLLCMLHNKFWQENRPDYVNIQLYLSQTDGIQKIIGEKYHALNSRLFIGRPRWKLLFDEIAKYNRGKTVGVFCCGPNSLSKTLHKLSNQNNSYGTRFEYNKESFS

[10] = molecular target: NADPH oxidase 5 (Homo sapiens) (UniProt Q96PH1); assay: NOX5-dependent H2O2 signal modulators, primary screen, NOX inhibitor project, cell-based, HEK293-NOX5, Amplex Red fluorescence (AID 1161); conditions: HEK293-NOX5, ionomycin, 45 min, higher = more signal
Chain of NADPH oxidase 5 (Homo sapiens) (Q96PH1 whole entry, looked up): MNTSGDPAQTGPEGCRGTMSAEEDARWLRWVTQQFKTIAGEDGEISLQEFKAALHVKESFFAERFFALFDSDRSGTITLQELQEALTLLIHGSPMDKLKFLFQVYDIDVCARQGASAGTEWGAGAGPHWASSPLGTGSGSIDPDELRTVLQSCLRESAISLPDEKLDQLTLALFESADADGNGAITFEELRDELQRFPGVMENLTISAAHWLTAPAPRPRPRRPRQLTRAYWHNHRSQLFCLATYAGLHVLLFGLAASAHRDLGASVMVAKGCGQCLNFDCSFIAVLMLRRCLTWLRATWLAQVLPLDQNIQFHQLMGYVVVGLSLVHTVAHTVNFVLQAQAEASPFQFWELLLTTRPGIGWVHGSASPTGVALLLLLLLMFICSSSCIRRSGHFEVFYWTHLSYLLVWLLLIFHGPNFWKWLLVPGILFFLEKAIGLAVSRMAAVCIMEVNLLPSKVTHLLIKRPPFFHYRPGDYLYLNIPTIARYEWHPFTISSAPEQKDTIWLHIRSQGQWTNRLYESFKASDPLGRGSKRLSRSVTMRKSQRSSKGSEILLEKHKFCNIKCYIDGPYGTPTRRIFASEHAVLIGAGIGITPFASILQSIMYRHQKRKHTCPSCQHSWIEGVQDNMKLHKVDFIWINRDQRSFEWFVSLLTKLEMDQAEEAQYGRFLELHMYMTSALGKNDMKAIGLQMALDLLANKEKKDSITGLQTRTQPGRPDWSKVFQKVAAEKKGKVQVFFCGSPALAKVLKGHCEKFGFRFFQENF

[11] = A549 cell viability effects, profiling panel, calcein-AM fluorescence, 48 h, basal (AID 1162); conditions: higher = more signal; also: test concentration not given here
[12] = adipocyte viability effects, profiling panel, cell-based, 3T3-L1 adipocytes, calcein-AM fluorescence, 48 h, basal (AID 1163); conditions: 3T3-L1 adipocytes viability, higher = more signal; also: test concentration not given here
[13] = HepG2 cell viability effects, profiling panel, calcein-AM fluorescence, 48 h, basal (AID 1164); conditions: higher = more signal; also: test concentration not given here
[14] = MM1S cell viability effects, profiling panel, calcein-AM fluorescence, 48 h, basal (AID 1165); conditions: higher = more signal;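 also: viability of MM1S multiple myeloma cells under basal unstimulated conditions; test concentration not given here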
[15] = basal RPMI8226 viability, no added stimulus, profiling panel, cell-based, calcein-AM fluorescence, 48 h, PK04 Diversity Set (AID 1166); conditions: RPMI8226 myeloma viability, higher = more signal;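 also: cells grown under basal conditions without added stimulus; test concentration not given here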
[16] = basal HepG2 mitochondrial membrane potential changes, profiling panel, cell-based, JC-1 fluorescence, 24 h, 100 nL compound (AID 1167); conditions: higher = more signal; also: test concentration not given here
[17] = basal 3T3-L1 adipocyte mitochondrial potential changes, profiling panel, cell-based, JC-1 fluorescence, 3T3-L1 adipocytes, 24 h, 100 nL compound (AID 1168); conditions: JC-1 mitochondrial fluorescence, higher = more signal, called active from +8 up or from −8 down; also: test concentration not given here
[18] = basal RPMI8226 mitochondrial membrane potential changes, profiling panel, cell-based, JC-1 fluorescence, 24 h, 100 nL compound (AID 1169); conditions: RPMI8226 myeloma, JC-1 mitochondrial potential fluorescence, higher = more signal; also: test concentration not given here
[19] = basal MM1S mitochondrial membrane potential changes, profiling panel, cell-based, JC-1 fluorescence, 24 h, 100 nL compound (AID 1170); conditions: higher = more signal; also: test concentration not given here
[20] = A549 lung cancer cell viability effects, profiling panel, resazurin fluorescence, 24 h, PK04 Diversity Set (AID 1171); conditions: higher = more signal, called active from +8 up or from −8 down; also: test concentration not given here

SMILES: NCCCC[C@@H]1NC(=O)[C@H]2C[C@@H](C(=O)NCc3ccc(F)cc3)[C@@H](c3ccc(O)cc3)N2C1=O
- z-score [1]: -0.495 (inactive)
- composite z-score [2]: 0.954
- z-score [3]: 2.55 (inactive)
- z-score [4]: 0.724 (inactive)
- z-score [5]: -3.15 (inactive)
- z-score [6]: 0.302 (inactive)
- z-score [7]: -0.516
- z-score [8]: 0.903 (inactive)
- z-score [9]: 0.941 (inactive)
- z-score [10]: 0.993
- z-score [11]: -0.494
- z-score [12]: -0.0841
- z-score [13]: -0.666
- z-score [14]: -0.206
- z-score [15]: 0.307
- z-score [16]: -1.64
- z-score [17]: -0.4 (inactive)
- z-score [18]: 0.667
- z-score [19]: 0.0192
- z-score [20]: -0.537 (inactive)

SMILES: C=C(/C(=C/C[C@@H](OC(C)=O)c1ccccc1OCCO)c1cc(C(=O)OC)ccc1OC)C(C)C
- z-score [1]: 0.516 (inactive)
- composite z-score [2]: -0.0545
- z-score [3]: 14.6 (active)
- z-score [4]: 2.61 (inactive)
- z-score [5]: 1.4 (inactive)
- z-score [6]: 0.994 (inactive)
- z-score [7]: 0.0105
- z-score [8]: 1.58 (inactive)
- z-score [9]: -0.286 (inactive)
- z-score [10]: -1.43
- z-score [11]: 0.793
- z-score [12]: -0.515
- z-score [13]: 0.561
- z-score [14]: -3.21
- z-score [15]: -1.11
- z-score [16]: 0.605
- z-score [17]: 0.118 (inactive)
- z-score [18]: 0.367
- z-score [19]: -0.503
- z-score [20]: 0.583 (inactive)

SMILES: CC(C)CNC(=O)[C@@H]1c2ccccc2C(=O)N(Cc2ccccc2Cl)[C@H]1c1ccc(CO)cc1
- z-score [1]: 0.244 (inactive)
- composite z-score [2]: -0.133
- z-score [3]: 2.54 (inactive)
- z-score [4]: 0.526 (inactive)
- z-score [5]: 0.531 (inactive)
- z-score [6]: 0.181 (inactive)
- z-score [7]: 0.279
- z-score [8]: -0.451 (inactive)
- z-score [9]: 0.16 (inactive)
- z-score [10]: -1.75
- z-score [11]: -0.103
- z-score [12]: 0.187
- z-score [13]: -0.228
- z-score [14]: -0.242
- z-score [15]: -0.183
- z-score [16]: 1.01
- z-score [17]: -0.0284 (inactive)
- z-score [18]: 0.13
- z-score [19]: 0.438
- z-score [20]: 0.914 (inactive)

SMILES: CCCCCCc1nc(-c2ccc(OC)nc2)cc2c1[Si](C(C)C)(C(C)C)OC2
- z-score [1]: -0.45 (inactive)
- composite z-score [2]: -0.103
- z-score [3]: 2.62 (inactive)
- z-score [4]: 0.0409 (inactive)
- z-score [5]: -0.484 (inactive)
- z-score [6]: -0.179 (inactive)
- z-score [7]: 0.366
- z-score [8]: -4.66 (inactive)
- z-score [9]: -2.14 (inactive)
- z-score [10]: -4.22
- z-score [11]: -0.848
- z-score [12]: 0.608
- z-score [13]: 0.238
- z-score [14]: -2.15
- z-score [15]: -3.11
- z-score [16]: -1.91
- z-score [17]: -0.191 (inactive)
- z-score [18]: -0.791
- z-score [19]: -0.368
- z-score [20]: 0.552 (inactive)

SMILES: [N-]=[N+]=NCc1ccccc1[C@H]1OC(c2ccc(OCCCO)cc2)=N[C@@]1(Cc1ccccc1)C(=O)N1CCOCC1
- z-score [1]: -0.686 (inactive)
- composite z-score [2]: 0.321
- z-score [3]: 28.8 (active)
- z-score [4]: 25.7 (active)
- z-score [5]: 2.96 (inactive)
- z-score [6]: 2.24 (inactive)
- z-score [7]: 0.692
- z-score [8]: -0.0281 (inactive)
- z-score [9]: 0.154 (inactive)
- z-score [10]: -0.526
- z-score [11]: 0.281
- z-score [12]: 0.491
- z-score [13]: 0.556
- z-score [14]: -1.45
- z-score [15]: -1.11
- z-score [16]: 0.213
- z-score [17]: -1.67 (inactive)
- z-score [18]: -0.887
- z-score [19]: 0.35
- z-score [20]: 1.56 (inactive)

SMILES: Cc1ccccc1C(O)C1C=CC2C(=O)N(c3ccccc3)C(=O)C2N1Nc1ccccc1F (stereo not given)
- z-score [1]: -1.37 (inactive)
- composite z-score [2]: 0.649
- z-score [3]: 10.8 (active)
- z-score [4]: 2.28 (inactive)
- z-score [5]: 0.39 (inactive)
- z-score [6]: 1.1 (inactive)
- z-score [7]: -1.16
- z-score [8]: -2.02 (inactive)
- z-score [9]: -5.43 (inactive)
- z-score [10]: -3.71
- z-score [11]: 0.569
- z-score [12]: -0.522
- z-score [13]: -0.157
- z-score [14]: -0.584
- z-score [15]: -0.666
- z-score [16]: -2.82
- z-score [17]: -1.49 (inactive)
- z-score [18]: -0.0566
- z-score [19]: 0.368
- z-score [20]: -0.425 (inactive)

SMILES: CCCCC(=C=CC[C@@H](O)c1ccc(OCCO)cc1)C[C@@H](O)c1ccccn1
- z-score [1]: 0.26 (inactive)
- composite z-score [2]: 0.122
- z-score [3]: 15.7 (active)
- z-score [4]: 2.47 (inactive)
- z-score [5]: 0.871 (inactive)
- z-score [6]: 0.849 (inactive)
- z-score [7]: -0.787
- z-score [8]: -0.697 (inactive)
- z-score [9]: -0.351 (inactive)
- z-score [10]: -1.77
- z-score [11]: -0.0074
- z-score [12]: 0.0358
- z-score [13]: 0.333
- z-score [14]: -2.63
- z-score [15]: -0.616
- z-score [16]: -1.05
- z-score [17]: -1.58 (inactive)
- z-score [18]: -0.674
- z-score [19]: -0.94
- z-score [20]: -0.477 (inactive)

SMILES: [N-]=[N+]=NCc1ccccc1C[C@]1(C(=O)N2CCOCC2)N=C(c2ccc(OCCCO)cc2)O[C@H]1c1ccccc1CN=[N+]=[N-]
- z-score [1]: 0.341 (inactive)
- composite z-score [2]: 1.15
- z-score [3]: 17.5 (active)
- z-score [4]: 3.97 (inactive)
- z-score [5]: 2.79 (inactive)
- z-score [6]: 1.15 (inactive)
- z-score [7]: 1.02
- z-score [8]: -0.647 (inactive)
- z-score [9]: 0.782 (inactive)
- z-score [10]: 2.13
- z-score [11]: 0.869
- z-score [12]: 0.577
- z-score [13]: 0.74
- z-score [14]: -1.47
- z-score [15]: -2.29
- z-score [16]: 1.24
- z-score [17]: 1.04 (inactive)
- z-score [18]: -1.18
- z-score [19]: 0.233
- z-score [20]: -0.768 (inactive)

SMILES: CN1C(=O)C2C(C1=O)C1C=C(c3ccc(CO)cc3)C2C(c2cccs2)N1C (stereo not given)
- z-score [1]: 0.894 (inactive)
- composite z-score [2]: 0.186
- z-score [3]: 3.57 (inactive)
- z-score [4]: 1.29 (inactive)
- z-score [5]: 1.43 (inactive)
- z-score [6]: 0.699 (inactive)
- z-score [7]: -0.105
- z-score [8]: 0.158 (inactive)
- z-score [9]: -1.96 (inactive)
- z-score [10]: -0.45
- z-score [11]: -0.0148
- z-score [12]: 0.338
- z-score [13]: 0.186
- z-score [14]: -0.88
- z-score [15]: -0.996
- z-score [16]: 0.398
- z-score [17]: -0.42 (inactive)
- z-score [18]: -0.492
- z-score [19]: 0.172
- z-score [20]: -0.173 (inactive)

SMILES: COCCOC(=O)N1C(=O)[C@@]2(c3cc(C#CC4(O)CCCCCC4)ccc31)[C@H](C(=O)NC[C@H](O)c1ccccc1)[C@H]1C(=O)O[C@H](c3ccccc3)[C@H](c3ccccc3)N1[C@@H]2c1ccc(O)cc1
- z-score [1]: 0.664 (inactive)
- composite z-score [2]: 0.501
- z-score [3]: 0.954 (inactive)
- z-score [4]: 1.01 (inactive)
- z-score [5]: 0.0635 (inactive)
- z-score [6]: 1.05 (inactive)
- z-score [7]: 0.632
- z-score [8]: 1.39 (inactive)
- z-score [9]: 1.02 (inactive)
- z-score [10]: 1.61
- z-score [11]: 0.188
- z-score [12]: -0.111
- z-score [13]: 0.814
- z-score [14]: -1.75
- z-score [15]: -2.8
- z-score [16]: -1.19
- z-score [17]: -0.11 (inactive)
- z-score [18]: -0.643
- z-score [19]: -0.113
- z-score [20]: 1.63 (inactive)
